Data taken from PubChem BioAssay (NCI).
Compounds without any hit were thinned out: in the full panel of roughly 83,000, 20% have a hit.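 Note: values are percent growth. 100 is the growth of untreated cells, values between 100 and 0 indicate rising inhibition; between -100 and 0 indicates cell death.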 The source made the active and inactive calls. How the source made its calls: active means growth percent below 10; inactive means the rest.

What follows are compounds tested on MDA-MB-231 breast (assay: NCI-60 one-dose screen, 48 h (100 = growth as untreated, 0 = no growth, -100 = all killed)). Conditions: 10 µM unless noted.

| SMILES | growth |
| --- | --- |
| O=C(NNC(=O)c1ccc(-n2cc(-c3ccccc3)nn2)cc1)Nc1ccccc1 | 108% (inactive) |
| COc1ccc(-c2csc(N(C(=O)N3CCN(c4cc5c(cc4F)c(=O)c(C(=O)O)cn5C4CC4)CC3)c3ccccc3)n2)cc1 | 28.3% (inactive) |
| O=Nc1c(-c2c(O)[nH]c3ncccc23)[nH]c2ccccc12 | 78.6% (inactive) |
| CCN1CC(=O)N(/N=C2\C(=O)Nc3ccccc32)C1=S | 88.5% (inactive) |
| O=C1CC(N2C(=O)/C(=C/C(Cl)=C\c3ccc([N+](=O)[O-])cc3)SC2=S)C(=O)N1c1ccc(Cl)cc1 (stereo not given) | -3.07% (active) |
| CN(C)C1CCN(Cc2ccc(NC(=O)c3cncc(C#Cc4cnc(N)c5ncccc45)c3)cc2C(F)(F)F)CC1 | 2.48% (active) |
| Cn1cc(-c2nonc2-c2c[nH]c3ccc(Br)cc23)c2cc(Br)ccc21 | 31.9% (inactive) |
| C[C@@H]1CCC[C@H]1CC(N)C(=O)O (stereo not given in full) | 121% (inactive) |
| S=C(Nc1ccc(-c2nc(N3CCOCC3)c3cccn3n2)cc1)Nc1cccnc1 | 41.3% (inactive) |
| O=C(CN1C(=O)CCC1=O)Nc1ncc(Cc2ccc(F)cc2)s1 | 97.4% (inactive) |
| CN1CCN(C(=O)OCc2ccc3c(Cl)cc(Cl)c(O)c3n2)CC1 | 90.5% (inactive) |
| O=C(O)[C@@H]1c2ccccc2-c2ccccc2[C@H]1C(=O)O | 105% (inactive) |
| Clc1ccc(Sc2cnc(-c3ccccc3)o2)cc1 | 97.2% (inactive) |
| C=C(C)[C@@H]1CC[C@]2(C(=O)NCC#CCN3CCN(C)CC3)CC[C@]3(C)[C@H](CC[C@@H]4[C@@](C)(CCC#N)[C@H](C(=C)C)CC[C@]43C)[C@@H]12 | 42.1% (inactive) |
| Cc1ccc(/C=N/Nc2nc(Nc3ccccc3)nc(-n3nc(C)cc3C)n2)cc1 | 51.6% (inactive) |
| COc1ccc(/C(C)=C(/c2ccc(OCCCN(C)C)cc2)c2ccc(OC(=O)Cc3ccccc3)cc2)cc1 | 59.7% (inactive) |
| CCOC(=O)C1=C(NC)OCC1=O | 107% (inactive) |
| C#CCOc1ccc2ncnc(Nc3cccc(NC(=O)C=C)c3)c2c1 | 58.1% (inactive) |
| COc1cc(-n2cc(-c3cc(O)c(C/C=C(\C)CCC=C(C)C)c(O)c3)nn2)cc2c1O[C@]1(C)CC[C@@H](O)C(C)(C)[C@H]1C2 | -30.7% (active) |
| N#C/C(=C\c1ccc(Br)cc1)n1nnc2ccc(F)cc21 | -11.4% (active) |

| SMILES | growth |
| --- | --- |
| CCN(CC)CCNC(=O)c1cn2ncnc(Oc3ccc(NC(=O)Nc4ccc(Cl)c(C(F)(F)F)c4)c(F)c3)c2c1C | -82.5% (active) |
| Cc1nc(N2CCOCC2)sc1S(N)(=O)=O | 101% (inactive) |
| CC(=O)N(N=Nc1ccccc1)c1cccc2ccccc12 | 78.2% (inactive) |
| Cc1ccc(-c2nc(N3CCNCC3)c3oc(-c4ccccc4)nc3n2)cc1 | -79.2% (active) |
| Cc1cc2c(O)c(-c3cc(Cl)ccc3Cl)c3sc(=O)oc3c2cc1C | 77.3% (inactive) |
| N=C(N)c1ccc(-c2ccc(-c3cc(Cl)cc(Cl)c3)o2)o1 | -68.2% (active) |
| CC1=Nc2cnc(Nc3ccc(OCCN4CCCCC4)cc3)nc2Nc2ccccc21 | 60.6% (inactive) |
| Cc1cccnc1NC(=S)Nc1ncccc1C | 112% (inactive) |
| CN1C(=O)/C(=C/c2ccc(C(=O)Nc3ncc(Cc4ccc(Cl)cc4)s3)cc2)SC1=S | 58% (inactive) |
| COc1ccc(-c2nnc3n(C)c(=O)c4ccccc4n23)cc1N | 41% (inactive) |
| CC1=C(CCC(C)N(C)Cc2ccc(OCCCN3CCCC3)cc2)C(C)(C)CCC1 (stereo not given) | -43.6% (active) |
| CCCc1cc(NC)nc(S(=O)(=O)CC)n1 | 109% (inactive) |
| Cc1cccc(Cl)c1NC(=O)c1ccc2nc(NC(=O)NCCN(C)C)sc2c1 | 92.6% (inactive) |
| O=c1oc2ccccc2cc1C1=NN=C(SCc2ccccc2)SC1 | 101% (inactive) |
| CC1(c2ccccc2O)NN=C(/N=C/c2cccc([N+](=O)[O-])c2)N1C(Cc1c[nH]c2ccccc12)C(=O)O (stereo not given) | 80.5% (inactive) |
| CC(O)c1cnc(/C=C2\SC(=S)N(Cc3ccccc3)C2=O)s1 (stereo not given) | 84.9% (inactive) |
| Cc1ccc(CNc2ccc(Cl)cc2NCc2ccc(C)c(O)c2)cc1O | -52.2% (active) |
| NC(=O)c1c(NC(=O)c2ccccc2)sc2c1CCC(=O)C2 | 0.799% (active) |
| CCn1c(=S)sc2c(Nc3ccc(F)cc3)nc(-c3cccnc3)nc21 | 75% (inactive) |
| COc1cc(C(=O)n2nc(N3CCN(C)CC3)c3cc(N)ccc32)cc(OC)c1OC | 50.3% (inactive) |

What follows are compounds tested on RXF 393 renal in the same assay as above. Conditions: 10 µM unless noted.

| SMILES | growth |
| --- | --- |
| O=C(NNC(=O)c1ccc(-n2cc(-c3ccccc3)nn2)cc1)Nc1ccccc1 | 103% (inactive) |
| COc1ccc(-c2csc(N(C(=O)N3CCN(c4cc5c(cc4F)c(=O)c(C(=O)O)cn5C4CC4)CC3)c3ccccc3)n2)cc1 | 35.8% (inactive) |
| O=Nc1c(-c2c(O)[nH]c3ncccc23)[nH]c2ccccc12 | 29.4% (inactive) |
| CCN1CC(=O)N(/N=C2\C(=O)Nc3ccccc32)C1=S | 76.5% (inactive) |
| O=C1CC(N2C(=O)/C(=C/C(Cl)=C\c3ccc([N+](=O)[O-])cc3)SC2=S)C(=O)N1c1ccc(Cl)cc1 (stereo not given) | -64.1% (active) |
| CN(C)C1CCN(Cc2ccc(NC(=O)c3cncc(C#Cc4cnc(N)c5ncccc45)c3)cc2C(F)(F)F)CC1 | 19.4% (inactive) |
| Cn1cc(-c2nonc2-c2c[nH]c3ccc(Br)cc23)c2cc(Br)ccc21 | 18.2% (inactive) |
| C[C@@H]1CCC[C@H]1CC(N)C(=O)O (stereo not given in full) | 117% (inactive) |
| S=C(Nc1ccc(-c2nc(N3CCOCC3)c3cccn3n2)cc1)Nc1cccnc1 | 17.9% (inactive) |
| O=C(CN1C(=O)CCC1=O)Nc1ncc(Cc2ccc(F)cc2)s1 | 109% (inactive) |
| CN1CCN(C(=O)OCc2ccc3c(Cl)cc(Cl)c(O)c3n2)CC1 | 71.3% (inactive) |
| O=C(O)[C@@H]1c2ccccc2-c2ccccc2[C@H]1C(=O)O | 102% (inactive) |
| Clc1ccc(Sc2cnc(-c3ccccc3)o2)cc1 | 115% (inactive) |
| C=C(C)[C@@H]1CC[C@]2(C(=O)NCC#CCN3CCN(C)CC3)CC[C@]3(C)[C@H](CC[C@@H]4[C@@](C)(CCC#N)[C@H](C(=C)C)CC[C@]43C)[C@@H]12 | 39.8% (inactive) |
| Cc1ccc(/C=N/Nc2nc(Nc3ccccc3)nc(-n3nc(C)cc3C)n2)cc1 | 55.9% (inactive) |
| COc1ccc(/C(C)=C(/c2ccc(OCCCN(C)C)cc2)c2ccc(OC(=O)Cc3ccccc3)cc2)cc1 | 67.8% (inactive) |
| CCOC(=O)C1=C(NC)OCC1=O | 100% (inactive) |
| C#CCOc1ccc2ncnc(Nc3cccc(NC(=O)C=C)c3)c2c1 | 6.44% (active) |
| COc1cc(-n2cc(-c3cc(O)c(C/C=C(\C)CCC=C(C)C)c(O)c3)nn2)cc2c1O[C@]1(C)CC[C@@H](O)C(C)(C)[C@H]1C2 | -60.6% (active) |
| N#C/C(=C\c1ccc(Br)cc1)n1nnc2ccc(F)cc21 | -41% (active) |

| SMILES | growth |
| --- | --- |
| CCN(CC)CCNC(=O)c1cn2ncnc(Oc3ccc(NC(=O)Nc4ccc(Cl)c(C(F)(F)F)c4)c(F)c3)c2c1C | -44.9% (active) |
| Cc1nc(N2CCOCC2)sc1S(N)(=O)=O | 103% (inactive) |
| CC(=O)N(N=Nc1ccccc1)c1cccc2ccccc12 | 89.6% (inactive) |
| Cc1ccc(-c2nc(N3CCNCC3)c3oc(-c4ccccc4)nc3n2)cc1 | -74.1% (active) |
| Cc1cc2c(O)c(-c3cc(Cl)ccc3Cl)c3sc(=O)oc3c2cc1C | 86% (inactive) |
| N=C(N)c1ccc(-c2ccc(-c3cc(Cl)cc(Cl)c3)o2)o1 | -88.8% (active) |
| CC1=Nc2cnc(Nc3ccc(OCCN4CCCCC4)cc3)nc2Nc2ccccc21 | 33.6% (inactive) |
| Cc1cccnc1NC(=S)Nc1ncccc1C | 92.3% (inactive) |
| CN1C(=O)/C(=C/c2ccc(C(=O)Nc3ncc(Cc4ccc(Cl)cc4)s3)cc2)SC1=S | 48.3% (inactive) |
| COc1ccc(-c2nnc3n(C)c(=O)c4ccccc4n23)cc1N | -10.5% (active) |
| CC1=C(CCC(C)N(C)Cc2ccc(OCCCN3CCCC3)cc2)C(C)(C)CCC1 (stereo not given) | -37.5% (active) |
| CCCc1cc(NC)nc(S(=O)(=O)CC)n1 | 108% (inactive) |
| Cc1cccc(Cl)c1NC(=O)c1ccc2nc(NC(=O)NCCN(C)C)sc2c1 | 47.5% (inactive) |
| O=c1oc2ccccc2cc1C1=NN=C(SCc2ccccc2)SC1 | 109% (inactive) |
| CC1(c2ccccc2O)NN=C(/N=C/c2cccc([N+](=O)[O-])c2)N1C(Cc1c[nH]c2ccccc12)C(=O)O (stereo not given) | 90.9% (inactive) |
| CC(O)c1cnc(/C=C2\SC(=S)N(Cc3ccccc3)C2=O)s1 (stereo not given) | 73.6% (inactive) |
| Cc1ccc(CNc2ccc(Cl)cc2NCc2ccc(C)c(O)c2)cc1O | 21.2% (inactive) |
| NC(=O)c1c(NC(=O)c2ccccc2)sc2c1CCC(=O)C2 | 18.7% (inactive) |
| CCn1c(=S)sc2c(Nc3ccc(F)cc3)nc(-c3cccnc3)nc21 | 78.6% (inactive) |
| COc1cc(C(=O)n2nc(N3CCN(C)CC3)c3cc(N)ccc32)cc(OC)c1OC | -13.3% (active) |
